# Screening data from PubChem BioAssay.
# Hits are enriched below; roughly 4.3% of the tested compounds scored in any of these assays.
# FGF22 binding – binders of recombinant human FGF22 by thermal shift. hit rate 1.5% among 340,000. AID 651658. SYPRO orange fluorescence; percent of sucrose octasulfate shift, DMSO zero. Q9HCT0. activity (Tm shift, normalised), % at 9.99 µM;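 active means mean Tm shift, scaled 0 neutral to 100 positive control, at about 1.3% or above, every replicate too, limit read from the data; inconclusive means no clear call, values can overlap the other calls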
# Target sequence (Q9HCT0 whole entry, looked up): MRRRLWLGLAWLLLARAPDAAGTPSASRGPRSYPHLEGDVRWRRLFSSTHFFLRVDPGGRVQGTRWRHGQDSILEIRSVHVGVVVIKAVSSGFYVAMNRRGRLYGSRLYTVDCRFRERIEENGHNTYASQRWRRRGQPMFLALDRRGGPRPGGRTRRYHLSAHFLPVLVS
# MLL AF4-AF9 inh – blocks AF4 peptide binding to human AF9 | AID 651704 | AlphaScreen, biotin-AF4 peptide binding to FLAG-AF9 | P42568 | inhibition, % at 10 µM | hit rate 0.47% among 350,000;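 active means every replicate reaching a set inhibition limit, whatever the replicate mean, cut at about 25% in these data; inconclusive means mean inhibition reaches that limit but some replicates miss it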;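 further: 0% = plate neutral control median and 100% = total signal loss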
# SMARCA2 activ – SMARCA2 function activation, primary screen; MG213 cells, MMTV-luciferase reporter, dexamethasone, overnight; activation, % at 9.1 µM; hit rate 1% among 370,000; AID 652017; in the data active means activation above about 7.8%;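 further: 0% = vehicle wells and 100% = reference activator wells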
# esBAF inh – SWI/SNF esBAF complex inhibition | mouse ES cells, Bmi1-luciferase knock-in reporter, 24 h; 100% = twice the neutral-well signal | reporter increase, % at 12.5 µM | hit rate 2% among 350,000 | AID 602393; in the data active means activation above about 40%; inconclusive means no clear call, values can overlap the other calls;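 further: 0% = median of the plate's neutral control wells and 100% = double that signal; a rise in the Bmi1 reporter signal indicates esBAF inhibition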
# Wnt bcat act – activates Wnt/beta-catenin signaling in a reporter cell assay; activator, plate reader; activation, % at 9.35 µM; hit rate 1.2% among 300,000; AID 743398; in the data active means activation above about 30%, passing the limit was not always enough; inconclusive means no clear call, values can overlap the other calls;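 further: 0% = neutral control wells and 100% = positive control wells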
# MITF TRPM1 HTS – increases MITF-driven TRPM1 promoter luciferase signal | SK-MEL-5 TRPM1-promoter luciferase, 24 h; % of positive control, neutral wells = 0 | activation, % at 12.5 µM | hit rate 0.75% among 300,000;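 active means mean activation of at least 80% with every replicate also reaching 80%; inconclusive means mean reaches 80% but some replicate falls short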;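 further: 0% = neutral control wells and 100% = parthenolide positive control wells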
# * marks the source's active call; other numbers are inactive results; ? = inconclusive; / = no result shown.
SMILES,FGF22 binding,MLL AF4-AF9 inh,SMARCA2 activ,esBAF inh,Wnt bcat act,MITF TRPM1 HTS
CO[C@@H]1CC[C@@H]2CCN(C)C(=O)CCCN(C)C(=O)c3cc(C#N)ccc3OC[C@H]1O2,0,-1,/,-2,/,/
CC(=O)NNC(=O)CCn1nnc2ccccc21,44*,-2,-1,-2,-2,-2
CN(Cc1ccccc1)C(=O)OCc1cn(Cc2ccc(Cl)cc2)nn1,/,/,-1,/,/,/
O=C(/C=C/c1cccs1)Nc1nncs1,0,-6,4,/,16,61
O=C1NCCNC(=O)c2ccccc2OCCOc2ccccc21,1,-1,2,/,0,-9
COc1cccc(C#Cc2ccc([C@@H]3[C@H]4CN(C(=O)c5ccccc5)CC(=O)N4[C@H]3CO)cc2)c1,-1,1,/,/,/,/
CCOC(=O)c1ccc(NC(=O)N2CCOCC2)cc1,0,-3,5,/,10,25
NS(=O)(=O)c1ccc(N/C=C\C(=O)c2ccncc2)cc1,43*,-1,1,/,1,29
Cc1ccnc(NC(=O)c2ccc(Cl)s2)c1,/,/,/,61*,/,87*
COc1cccc2[nH]c(=O)c(-c3ccccc3)cc12,0,-5,5,56,21,105*
O=C(O)CCS(=O)(=O)Cc1ccccc1Cl,0,5,1,-1,-2,3
O=C1C2C3C=CC(C4CC34)C2C(=O)N1/N=C/c1c[nH]c2ccccc12 (stereo not drawn),0,-5,-2,57*,11,-1
O=C(Nc1nc(-c2ccccc2)cs1)c1cccnc1,/,/,-1,28,/,39
COC(=O)c1ccc(/C=C/c2ccc3cccc(OC)c3n2)cc1,0,0,1,/,0,20
O=C(CCl)Nc1cccc(Oc2cnccn2)c1,0,0,-2,-7,-4,-30
O=S(=O)(Nc1cccc(-c2ccc(N3CCCCCC3)nn2)c1)c1ccccc1Cl,0,2,-1,44*,5,3
O=C(COC(=O)c1ccc(O)cc1O)c1ccc2c(c1)OCO2,0,-1,1,63*,44*,45
COc1ccc(NC(=O)Nc2ccc3c(c2)C(=O)N([C@H](C)CO)C[C@@H](C)[C@@H](CN(C)Cc2ccccc2)O3)cc1,0,6,/,3,/,/
Cn1nnc2cc(NC(=O)Nc3cccc(Cl)c3)ccc21,0,-2,7,?,19,93*
C[C@H](CO)N1C[C@H](C)[C@H](CN(C)S(=O)(=O)c2ccc(F)cc2)Oc2ccc(NC(=O)CCCCCC(=O)Nc3ccccc3N)cc2C1=O,0,-1,/,/,/,/
CCOC(=O)c1ccc(NC(=O)N2CCN(C(=O)C3CCCO3)CC2)cc1 (stereo not drawn),43*,-2,-1,/,-3,-10
CSc1ncccc1C(=O)OCC(=O)NC1CCCCC1,0,0,-1,0,4,8
CC(=O)c1ccc(NC(=O)c2ccc3nc(C)sc3c2)cc1,0,3,4,49*,-3,/
COc1ccc(OCc2cc(C(=O)N3CCCCCCC3)no2)c(Cl)c1,0,-1,1,/,14,28
COc1ccc2nc(N3CCCC3)c(C#N)cc2c1,/,/,1,21,?,63
SMILES,FGF22 binding,MLL AF4-AF9 inh,SMARCA2 activ,esBAF inh,Wnt bcat act,MITF TRPM1 HTS
C[C@@H]1CN([C@H](C)CO)C(=O)c2cc(N(C)C)ccc2O[C@@H](C)CCCCO[C@H]1CN(C)Cc1ccc(C(F)(F)F)cc1,0,33*,/,-2,/,/
N#Cc1ccccc1CSc1ccc(-c2nc3ccccc3[nH]2)cn1,/,/,1,/,/,35
NC(=O)Nc1ccc(C(=O)OCC(=O)NCc2ccc3c(c2)OCO3)cc1,0,-2,-6,-9,-3,12
COc1cccc(NC(=O)c2ccccc2-c2ccccc2C(=O)O)c1,0,0,-4,-4,0,/
CCCCSc1nsc(NC(C)=O)n1,/,/,3,/,44*,91*
CN(C(=O)c1ccccc1C(=O)OCC(=O)NCc1ccccc1)C1CCCCC1,0,-4,1,/,-4,-12
C[C@@H]1CCCCO[C@H](CN(C)Cc2ccc(C(=O)O)cc2)[C@H](C)CN([C@@H](C)CO)C(=O)c2cc(NS(=O)(=O)c3cn(C)cn3)ccc2O1,1.3*,/,/,1,/,/
Cc1cc(C)c2nc(C)cc(N/N=C/c3ccc(O)cc3)c2c1,0,26*,-7,-88,-7,/
Cc1[nH]c2ccccc2c1C(=O)CCl,0,-1,-3,/,-1,-61
O=C(C1CCC1)N1C[C@@H]2[C@H](c3ccccc31)[C@H](CO)N2C(=O)Nc1cccc(F)c1,0,35*,/,1,/,/
CC(=O)c1c(C)[nH]c(C(=O)Nc2ccc(Cl)cc2)c1C,0,1,2,60*,14,77
N[C@H](C(=O)N[C@@H](Cc1ccccc1)C(=O)N1CCC2CCN(S(=O)(=O)c3ccccc3)CC21)c1ccccc1 (stereo partly drawn),/,/,2,/,/,/
Cc1cc(SCC(=O)c2ccc(Cl)cc2)nc(=O)[nH]1,0,-4,4,-36,40*,21
COc1ccc(NC(=O)c2nc[nH]c2C(=O)N(C)CCO)cc1,43*,-1,3,-3,-1,/
C/C(=N\NC(=O)c1ccc(Br)cc1)c1ccccc1,/,/,2,47*,/,54
Clc1ccccc1CN1CCN(CCCc2ccccc2)CC1,43*,6,-1,/,0,-7
CCN1CCc2nc(NC(=O)Cc3ccc4c(c3)OCCO4)sc2C1,/,/,0,-9,/,/
